The results in this text go back to the OligoGym collection.
Further: reference of the scale not given here.

One assay concerns the target ZNF653. Briefly: pooled miR-30 sensor sort-seq; sequence = guide strand. To be noted: shRNA.
On to TTGACGTGGTTCTGGAAGCTGC, for which the sensor-assay potency score (higher = more potent) was -0.877.
The sequence TTGTACTGCACCTCCGCAGTGT gave a sensor-assay potency score (higher = more potent) of -0.237.
As for TGAAGTTGTACTGCACCTCCGC, the sensor-assay potency score (higher = more potent) is -0.192.
For ATAAATAGAACTTCTTGCCACA, the sensor-assay potency score (higher = more potent) is -0.586.
The sequence TTTGTCACTGTCAGGGTCTGAG displayed a sensor-assay potency score (higher = more potent) of -0.472.
Turning to TTGGATAAATAGAACTTCTTGC, the sensor-assay potency score (higher = more potent) is -0.368.
On to TTCCTCTTGAAGGACTTGCCGC, for which the sensor-assay potency score (higher = more potent) was -0.882.
The same measure, in the same setting: under TTGGCGTCGCTCCAGCCGCTGC stands -1.56; under TGACATGTCGCTGCCGTCCAGC, -1.21.

Another assay has as its target ZNF654. Described as above. Conditions: shRNA.
As to TTCTGAACTAAACTGTCTGTTT, the sensor-assay potency score (higher = more potent) was determined as 0.135.
For TAAAGTTTCCTTCTTGATCTGT, the sensor-assay potency score (higher = more potent) is 0.508.
Regarding TTTGCTAGTAGAAACTGGCAGA, the sensor-assay potency score (higher = more potent) was -0.0895.
The same measure, in the same setting: under TTACACATGCAAAACTGCCTTT stands 0.225; under TTGTCGCACATTTAAATCGGTT, -1.07.
Sequence TAAATATCCGGACACAACCAAG returned a sensor-assay potency score (higher = more potent) of -1.3.
Turning to TATCTTGATCAGAACAGGCATC, the sensor-assay potency score (higher = more potent) was -0.711.
Same read-out and setting: under TGAGTCTGTCTGAACATCCCAA stands -0.147.
For the sequence TAGGATTTGAGTCTGTCTGAAC, the sensor-assay potency score (higher = more potent) is -1.01.
Turning to TTGATTTGCTAGTAGAAACTGG, the sensor-assay potency score (higher = more potent) was 0.3.
Still for that read-out and setting: the value for TTGAGCTGCAGCAATTTGCTGC was 0.117; that for TTCTTGTGGTACAACACTGGGC was -0.302.

The next assay deals with ZNF674. The assay is described as above. To be noted: shRNA.
The sequence TTGATGAGAGTTGACTTCCTAC displayed a sensor-assay potency score (higher = more potent) of -0.0843.
Regarding TACATTCTTGACCACTTTCATC, the sensor-assay potency score (higher = more potent) is -1.6.
Take TTCTTGACCACTTTCATCCTTC: the sensor-assay potency score (higher = more potent) amounted to 0.42.
TTGACCACTTTCATCCTTCAGT yielded a sensor-assay potency score (higher = more potent) of 0.00879.
As to TATCTGCTCGTCAACTTCCCAG, the sensor-assay potency score (higher = more potent) is -1.05.
Still for that read-out and setting: under TTTTACATTCTTGACCACTTTC stands -0.602; under TTTTACAGAAACAAAGTCTGTG, 0.624; under TACAGAAACAAAGTCTGTGTTG, -0.525.
In the case of TTCTACATATTTTACATTCTTG, the sensor-assay potency score (higher = more potent) is -0.737.
On to TTTACTACACTCATAAATGTTC, for which the sensor-assay potency score (higher = more potent) is -0.591.
Still for that read-out and setting: the value for TTTACAGAAACAAAGTCTGTGT was -0.0841.
The sequence TTGGACATTTGTCACATACAAA came in with a sensor-assay potency score (higher = more potent) of -1.79.

In the next assay the target is ZNF708. Described as above. To be noted: shRNA.
With TTCTCTAACATGACATTCCTAT, the sensor-assay potency score (higher = more potent) is -0.111.
TTTCTAGTAAGAATTATCTTAC had a sensor-assay potency score (higher = more potent) of -0.946.
Turning to TATCTTATGATTCGTAAGGTTT, the sensor-assay potency score (higher = more potent) was -1.04.
Sequence TACTGTGATGTCTTCCAGCTTT yielded a sensor-assay potency score (higher = more potent) of -0.106.
In the case of ATGTCTTATCTTATGTCTCTTT, the sensor-assay potency score (higher = more potent) is -1.05.
Sequence TCTGATATCCACATTTTCCATA came in with a sensor-assay potency score (higher = more potent) of -1.12.
As to TTTGTCACACTGAACTATTTTG, the sensor-assay potency score (higher = more potent) was -1.74.
